Experimental findings from PubChem BioAssay (Tox21) are described below.

The structures appear in SMILES notation. Results filed as inconclusive are left out. A number with no mark means an inactive call. Active and inactive are the calls of the source. Unless noted, calls follow the shape of the dose curve; as a rule, active = well fitted curve in the direction sought with a large enough effect in the repeat runs; inconclusive = weak or mixed curves; inactive = no such curve, though single readings can be large; an effect the other way counts as inactive or inconclusive.

Assay [1] is described as follows: qHTS assay to identify small molecule agonists of the estrogen related receptor signaling pathway with the pleiotropic PPARgamma coactivator (PGC) (AID 1224823). The following applies: ERR/PGC reporter cell line, luciferase agonist mode; series mostly up to 46.1 µM. The gist of the method: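 Cell-based luciferase assay in the NTP-supplied PGC/ERR line, 2,000 cells/well; 18 h compound exposure at 37 C, luminescence after One-Glo.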

Assay [2] in a line: qHTS assay to identify small molecule antagonists of the estrogen related receptor (ERR) signaling pathway - cell viability counter screen (AID 1224818). Also: potency is read from the fitted curve at half-maximal effect.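 Also: viability measured after 17.5 h of compound exposure.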 Particulars: ERR reporter cell line viability counter screen; series mostly up to 46.1 µM. The gist of the method:
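In the same ERR cell assay, compound-treated wells (17.5 h, 37 C) were multiplexed with a fluorogenic viability reagent, CellTiter-Fluor, read after 30 min to flag cytotoxic substances.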

Assay [3] is described as follows: qHTS assay to identify small molecule antagonists of the estrogen related receptor (ERR) signaling pathway (AID 1224819; also: nearly all actives have a fitted effect of over 50% in size; also: potency is read from the fitted curve at half-maximal effect). The following applies: ERR reporter cell line, luciferase inhibition; series mostly up to 46.1 µM. The gist of the method: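 qHTS in ERR cells, 2,000/well, 1536 format. Cpd (DMSO) added after 6 h settle, 18 h 37 C. One-Glo luminescence, 30 min RT.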

The nature of assay [4]: qHTS assay to identify small molecule agonists of the estrogen related receptor (ERR) signaling pathway (AID 1224820). Particulars: ERR reporter cell line, luciferase agonist mode; series mostly up to 46.1 µM. The gist of the method:
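Quantitative HTS of the LOPAC library used NTP ERR reporter cells treated 18 h at 37 C. Signal is luminescence after One-Glo addition and a 30 min room-temperature incubation.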

In assay [5] the test system is estrogen-related receptor alpha (ERRalpha) with PGC-1alpha coactivator, human. The assay is described as follows: qHTS assay to identify small molecule antagonists of the estrogen related receptor signaling pathway with the pleiotropic PPARgamma coactivator (PGC) (AID 1224821; calls by dose curve; also: nearly all actives have a fitted effect of over 50% in size; also: potency is read from the fitted curve at half-maximal effect). Particulars: ERR/PGC reporter cell line, luciferase, antagonist mode; series mostly up to 46.1 µM. The gist of the method: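 Quantitative HTS for antagonism: PGC/ERR cells received compounds after 6 h attachment and were incubated 18 h at 37 C, with luminescence (One-Glo) as the endpoint.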

Assay [6] can be described thus: qHTS assay to identify small molecule antagonists of the estrogen related receptor signaling pathway with the pleiotropic PPARgamma coactivator (PGC) cell viability counter screen (AID 1224822; also: potency is read from the fitted curve at half-maximal effect). Particulars: ERR/PGC reporter cell line viability counter screen; series mostly up to 46.1 µM. The gist of the method:
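Compounds in DMSO, with positive and negative controls, were applied to PGC/ERR cells (2,000/well) and left 17.5 h at 37 C before CellTiter-Fluor detection.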

As for `O=c1ccn([C@@H]2O[C@H](COP(=O)(O)OP(=O)(O)O)[C@@H](O)[C@H]2O)c(=O)[nH]1`, the Potency entry in assay [1] was “inactive”.
Consider `N=C(N)SCCc1cnc[nH]1`, for which, in assay [1], the Potency result was “inactive”.
With `CCN(CC)CCCCNc1ncc2cc(-c3c(Cl)cccc3Cl)c(NC(=O)NC(C)(C)C)nc2n1`, the Potency in assay [2] was 22 µM (active); in assay [3] it was 2.37 µM (active); in assay [6] it was 13.3 µM (active). Further, the Potency entry in assay [4], in assay [5] and in assay [1] was “inactive” throughout.
Consider `O=C(O)CC1CCCc2ccccc2C1O` (configuration not stated), for which the Potency entry in assay [2], in assay [3], in assay [4], in assay [5], in assay [6] and in assay [1] was “inactive” each time.
For `NCCNS(=O)(=O)c1cccc2c(Cl)cccc12`, the Potency result in assay [2], in assay [3], in assay [4], in assay [5], in assay [6] and in assay [1] was “inactive” in each case.
Regarding `Nc1ncnc2c1ncn2C1CCCC1`, the Potency entry in assay [2], in assay [3], in assay [4], in assay [5], in assay [6] and in assay [1] was “inactive” throughout.
`NS(=O)(=O)c1cccc2c1c([N+](=O)[O-])cc1nc(O)c(O)nc12`: the Potency result in assay [2], in assay [3], in assay [4], in assay [5], in assay [6] and in assay [1] was “inactive” throughout.
Regarding `O=C1OC(=O)C2C3CCC(O3)C12` (configuration not stated), the Potency result in assay [2], in assay [3], in assay [4], in assay [5], in assay [6] and in assay [1] was “inactive” in each case.
Take `C=CC[C@H](N)C(=O)O`: the Potency entry in assay [2], in assay [3], in assay [4], in assay [5], in assay [6] and in assay [1] was “inactive” in each case.
On to `COc1ccccc1N1CCN(CCCNc2c(C)c(=O)n(C)c(=O)n2C)CC1`, for which the Potency entry in assay [2], in assay [3], in assay [4], in assay [5], in assay [6] and in assay [1] was “inactive” each time.
As to `O=C(O)C1CCCNC1` (configuration not stated), the Potency result in assay [2], in assay [3], in assay [4], in assay [5], in assay [6] and in assay [1] was “inactive” each time.
With `COCc1nc2c([nH]1)c(=O)n(C)c(=O)n2CC(C)C`, the Potency result in assay [2], in assay [3], in assay [4], in assay [5], in assay [6] and in assay [1] was “inactive” throughout.
For the compound `NC(=O)CNCCC(c1ccccc1)c1ccccc1`, the Potency result in assay [2], in assay [3], in assay [4], in assay [5], in assay [6] and in assay [1] was “inactive” each time.
Turning to `O=C(O)CCc1ccc(NCc2cccc(Oc3ccccc3)c2)cc1`, the Potency result in assay [2], in assay [3], in assay [4], in assay [5], in assay [6] and in assay [1] was “inactive” throughout.
As to `O=[N+]([O-])c1ccc(CSc2ncnc3c2ncn3[C@@H]2O[C@H](CO)C(O)[C@H]2O)cc1` (some centres not stated), the Potency entry in assay [2], in assay [3], in assay [4], in assay [5], in assay [6] and in assay [1] was “inactive” throughout.
On to `CC(=O)NNC(=O)N1Cc2ccccc2Oc2ccc(Cl)cc21`, for which the Potency result in assay [2], in assay [3], in assay [4], in assay [5], in assay [6] and in assay [1] was “inactive” throughout.
As for `NCCCCN=C(N)N`, the Potency entry in assay [2], in assay [3], in assay [4], in assay [5], in assay [6] and in assay [1] was “inactive” throughout.
For the compound `[Li+]`, the Potency result in assay [2], in assay [3], in assay [4], in assay [5], in assay [6] and in assay [1] was “inactive” throughout.
Consider `COc1ccc2c(c1)c(CC(=O)O)c(C)n2C(=O)c1ccccc1`, for which the Potency result in assay [2], in assay [3], in assay [4], in assay [5], in assay [6] and in assay [1] was “inactive” in each case.
For `NC1CONC1=O` (configuration not stated), the Potency result in assay [2], in assay [3], in assay [4], in assay [5], in assay [6] and in assay [1] was “inactive” in each case.
`CC1(C)CCC2=C(O1)c1ccccc1C(=O)C2=O`: the Potency is 16.8 µM (active) in assay [2], 9.44 µM (active) in assay [3], 13.3 µM (active) in assay [5] and 18.8 µM (active) in assay [6]. Also, the Potency entry in assay [4] and in assay [1] was “inactive” throughout.
Consider `N#Cc1cc2nc(O)c(O)nc2cc1[N+](=O)[O-]`, for which the Potency result in assay [2], in assay [3], in assay [4], in assay [5], in assay [6] and in assay [1] was “inactive” throughout.
As for `CCCCCCCCCCCCCCSCC(=O)O`, the Potency entry in assay [2], in assay [3], in assay [4], in assay [5], in assay [6] and in assay [1] was “inactive” in each case.
Consider `CCCCOc1cc(CC2CNC(=O)N2)ccc1OC` (configuration not stated), for which the Potency entry in assay [2], in assay [3], in assay [4], in assay [5], in assay [6] and in assay [1] was “inactive” in each case.
With `CSc1nc(N)c2ncn([C@@H]3O[C@H](COP(=O)(O)OP(=O)(O)OP(=O)(O)O)C(O)[C@H]3O)c2n1` (some centres not stated), the Potency entry in assay [2], in assay [3], in assay [4], in assay [5], in assay [6] and in assay [1] was “inactive” throughout.
Consider `[N-]=[N+]=Nc1ccc(C(=O)CSC[C@H](NC(=O)CC[C@H](N)C(=O)O)C(=O)NCC(=O)O)cc1`, for which the Potency result in assay [2], in assay [4], in assay [5], in assay [6] and in assay [1] was “inactive” in each case. Also, the Potency in assay [3] was 0.552 µM (active).
For `S=C(S)OC1CC2CC1C1CCCC21` (configuration not stated), the Potency result in assay [2], in assay [3], in assay [4], in assay [5], in assay [6] and in assay [1] was “inactive” each time.
Regarding `CC(C)C[C@H](NC(=O)[C@H](O)[C@H](N)Cc1ccccc1)C(=O)O`, the Potency result in assay [2], in assay [3], in assay [4], in assay [5], in assay [6] and in assay [1] was “inactive” throughout.
In the case of `CC1CCN=C(N)S1` (configuration not stated), the Potency result in assay [2], in assay [3], in assay [4], in assay [5], in assay [6] and in assay [1] was “inactive” each time.
As for `C1CCc2nnnn2CC1`, the Potency result in assay [2], in assay [3], in assay [4], in assay [5], in assay [6] and in assay [1] was “inactive” throughout.
Consider `CS(=O)(=O)c1cccc(CNc2nc(Nc3ccc4c(c3)CCC(=O)N4)ncc2C(F)(F)F)c1`, for which the Potency result in assay [2], in assay [3], in assay [4], in assay [5], in assay [6] and in assay [1] was “inactive” throughout.
Regarding `CC[C@H]1OC(=O)[C@H](C)[C@@H](O[C@H]2C[C@@](C)(OC)[C@@H](O)[C@H](C)O2)[C@H](C)[C@@H](O[C@@H]2O[C@H](C)C[C@H](NC)[C@H]2O)[C@](C)(O)C[C@@H](C)CN(C)[C@H](C)[C@@H](O)[C@]1(C)O`, the Potency result in assay [2], in assay [3], in assay [4], in assay [5], in assay [6] and in assay [1] was “inactive” in each case.
